# Measured values as given in PubChem BioAssay (NCATS).
# Results filed as inconclusive are left out. Where a call stands in place of a potency, no number is given. Calls of active or inactive are those of the source. Unless noted, calls follow the shape of the dose curve; as a rule, active = well fitted curve in the direction sought with a large enough effect; inconclusive = small, poorly fitted or top-dose-only effect, or another doubt; inactive = no such curve, though single readings can be large; an effect the other way counts as inactive or inconclusive.
# How the values were obtained:
# [1] = target: Pyruvate kinase (Leishmania mexicana) (UniProt Q27686); assay: qHTS Validation Assay for Activators of Leishmania Mexicana Pyruvate Kinase (AID 959); conditions: purified L. mexicana pyruvate kinase, enzyme activity; series mostly up to 57.5 µM
# Chain of Pyruvate kinase (Leishmania mexicana) (Q27686 2-499 E452W): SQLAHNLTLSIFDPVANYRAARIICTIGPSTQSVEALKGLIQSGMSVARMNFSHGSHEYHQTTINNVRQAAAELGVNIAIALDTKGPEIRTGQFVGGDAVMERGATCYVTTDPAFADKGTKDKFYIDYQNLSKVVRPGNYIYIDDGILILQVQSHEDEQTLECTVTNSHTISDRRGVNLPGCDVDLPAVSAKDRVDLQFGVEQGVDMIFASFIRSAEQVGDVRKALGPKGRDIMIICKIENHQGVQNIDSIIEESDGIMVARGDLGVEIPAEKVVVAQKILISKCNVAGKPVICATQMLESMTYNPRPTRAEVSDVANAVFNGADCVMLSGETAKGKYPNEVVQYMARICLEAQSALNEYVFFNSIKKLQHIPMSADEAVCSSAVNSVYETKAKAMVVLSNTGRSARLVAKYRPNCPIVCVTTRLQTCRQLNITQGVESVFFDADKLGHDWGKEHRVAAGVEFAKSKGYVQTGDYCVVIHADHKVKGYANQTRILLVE
# Procedure, shortened: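 Eight-point qHTS titrations in triplicate, data normalized to DMSO neutral control. Reaction: 0.2 nM LmPYK E451W mutant, 0.5 mM PEP, 0.1 mM ADP, 7 mM MgCl2, pH 7.2, one hour at room temperature; luminescent ATP detection.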
# [2] = test system: Zika virus NS2B-NS3 protease (linked); assay: 384 well plate NINDS AMC confirmatory qHTS for Zika virus inhibitors (AID 1347163); conditions: Recombinant NS2B-NS3 protease, Ac-VKTGKR-AMC fluorescence; also: potency is read from the fitted curve at half-maximal effect; nearly all actives have a fitted effect of over 50% in size
# Procedure, shortened: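 Linked NS2B-NS3 protease (final 5 nM, 30 nM or 60 nM) was preincubated with compounds (final up to 1 mM) for ~15 minutes. Ac-VKTGKR-AMC substrate (final 30 microM) then reacted for 25 minutes at room temperature in the dark. Fluorescence (ex 355/em 460 nm) was normalized to no-enzyme and no-inhibitor controls.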
# [3] = target: Rap guanine nucleotide exchange factor 3 (Homo sapiens) (UniProt O95398); assay: Confirmatory qHTS for agonist of cAMP-regulated guanine nucleotide exchange factor 3 (EPAC1) (AID 1645881); conditions: EPAC1 Rap1B BODIPY-GDP exchange fluorescence, 100% = cAMP control response; series mostly up to 154 µM;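 also: EPAC1 catalysed release of BODIPY-GDP from Rap1B seen as fluorescence loss; nearly all actives have a fitted effect of over 75% in size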
# Chain of Rap guanine nucleotide exchange factor 3 (Homo sapiens) (O95398 whole entry, looked up): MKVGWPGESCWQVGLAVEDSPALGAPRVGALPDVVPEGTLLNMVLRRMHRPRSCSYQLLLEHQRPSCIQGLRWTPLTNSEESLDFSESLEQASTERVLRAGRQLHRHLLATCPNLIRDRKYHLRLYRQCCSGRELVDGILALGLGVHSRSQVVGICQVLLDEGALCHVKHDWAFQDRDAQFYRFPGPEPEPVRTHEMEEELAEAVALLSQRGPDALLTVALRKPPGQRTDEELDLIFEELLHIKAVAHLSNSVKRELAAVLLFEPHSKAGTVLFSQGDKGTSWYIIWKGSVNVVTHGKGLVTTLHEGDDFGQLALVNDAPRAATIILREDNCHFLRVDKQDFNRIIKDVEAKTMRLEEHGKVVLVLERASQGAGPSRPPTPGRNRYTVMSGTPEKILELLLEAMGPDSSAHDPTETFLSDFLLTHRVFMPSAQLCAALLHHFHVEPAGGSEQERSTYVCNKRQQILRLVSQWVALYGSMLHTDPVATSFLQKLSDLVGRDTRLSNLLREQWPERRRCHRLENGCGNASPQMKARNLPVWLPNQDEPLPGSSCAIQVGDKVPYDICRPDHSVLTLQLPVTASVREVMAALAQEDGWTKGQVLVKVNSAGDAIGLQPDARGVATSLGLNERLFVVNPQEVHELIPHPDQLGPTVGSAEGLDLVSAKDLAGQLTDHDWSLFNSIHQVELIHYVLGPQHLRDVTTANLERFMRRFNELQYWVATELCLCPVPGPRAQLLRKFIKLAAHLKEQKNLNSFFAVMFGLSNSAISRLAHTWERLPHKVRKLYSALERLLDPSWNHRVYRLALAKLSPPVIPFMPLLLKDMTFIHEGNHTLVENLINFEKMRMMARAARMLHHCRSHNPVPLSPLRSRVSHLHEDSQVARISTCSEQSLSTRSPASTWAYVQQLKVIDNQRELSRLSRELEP
# [4] = target: Rap guanine nucleotide exchange factor 4 (Homo sapiens) (UniProt Q8WZA2); assay: Confirmatory qHTS for agonist of cAMP-regulated guanine nucleotide exchange factor 4 (EPAC2) (AID 1645884); conditions: EPAC2 GEF activity, Rap1B-BODIPY-GDP fluorescence, percent relative to cAMP agonist control; series mostly up to 154 µM;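 also: nucleotide exchange releases bodipy-GDP from Rap1 and this lowers its fluorescence; nearly all actives have a fitted effect of over 65% in size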
# Chain of Rap guanine nucleotide exchange factor 4 (Homo sapiens) (Q8WZA2 whole entry, looked up): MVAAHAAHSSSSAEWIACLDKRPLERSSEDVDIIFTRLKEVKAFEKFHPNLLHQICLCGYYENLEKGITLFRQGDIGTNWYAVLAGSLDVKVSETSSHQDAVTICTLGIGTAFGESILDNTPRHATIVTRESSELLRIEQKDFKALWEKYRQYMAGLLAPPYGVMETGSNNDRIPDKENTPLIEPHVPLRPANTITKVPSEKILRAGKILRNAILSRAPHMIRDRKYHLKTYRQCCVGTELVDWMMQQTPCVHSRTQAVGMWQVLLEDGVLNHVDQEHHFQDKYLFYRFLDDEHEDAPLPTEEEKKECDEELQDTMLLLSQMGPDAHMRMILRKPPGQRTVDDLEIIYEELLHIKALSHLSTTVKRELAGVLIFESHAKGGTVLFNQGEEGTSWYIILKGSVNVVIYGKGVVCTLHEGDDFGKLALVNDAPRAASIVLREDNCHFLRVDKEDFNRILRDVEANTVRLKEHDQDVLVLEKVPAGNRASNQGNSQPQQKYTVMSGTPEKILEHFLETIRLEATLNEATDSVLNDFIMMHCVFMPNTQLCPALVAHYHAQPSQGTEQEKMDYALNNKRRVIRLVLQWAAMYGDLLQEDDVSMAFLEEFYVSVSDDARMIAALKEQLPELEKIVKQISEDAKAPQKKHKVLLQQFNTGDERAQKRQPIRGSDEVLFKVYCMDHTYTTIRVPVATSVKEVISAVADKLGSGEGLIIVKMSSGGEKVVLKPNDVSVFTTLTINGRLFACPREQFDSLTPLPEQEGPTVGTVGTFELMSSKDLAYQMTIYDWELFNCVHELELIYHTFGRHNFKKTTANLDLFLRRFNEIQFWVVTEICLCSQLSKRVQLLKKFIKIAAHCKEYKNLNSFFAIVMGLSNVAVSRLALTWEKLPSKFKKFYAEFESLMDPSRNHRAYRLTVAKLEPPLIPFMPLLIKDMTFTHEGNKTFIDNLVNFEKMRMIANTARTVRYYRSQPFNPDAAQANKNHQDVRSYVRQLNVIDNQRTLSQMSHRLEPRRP
# [5] = target: Luciferin 4-monooxygenase (Photinus pyralis) (UniProt P08659); assay: Biochemical firefly luciferase enzyme assay for NPC (AID 624030);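 also: purified P. pyralis luciferase at 10 nM with luciferin and ATP substrate; nearly all actives have a fitted effect of over 70% in size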; conditions: purified P. pyralis luciferase, luminescence, 5 min; series mostly up to 58.6 µM
# Chain of Luciferin 4-monooxygenase (Photinus pyralis) (P08659 whole entry, looked up): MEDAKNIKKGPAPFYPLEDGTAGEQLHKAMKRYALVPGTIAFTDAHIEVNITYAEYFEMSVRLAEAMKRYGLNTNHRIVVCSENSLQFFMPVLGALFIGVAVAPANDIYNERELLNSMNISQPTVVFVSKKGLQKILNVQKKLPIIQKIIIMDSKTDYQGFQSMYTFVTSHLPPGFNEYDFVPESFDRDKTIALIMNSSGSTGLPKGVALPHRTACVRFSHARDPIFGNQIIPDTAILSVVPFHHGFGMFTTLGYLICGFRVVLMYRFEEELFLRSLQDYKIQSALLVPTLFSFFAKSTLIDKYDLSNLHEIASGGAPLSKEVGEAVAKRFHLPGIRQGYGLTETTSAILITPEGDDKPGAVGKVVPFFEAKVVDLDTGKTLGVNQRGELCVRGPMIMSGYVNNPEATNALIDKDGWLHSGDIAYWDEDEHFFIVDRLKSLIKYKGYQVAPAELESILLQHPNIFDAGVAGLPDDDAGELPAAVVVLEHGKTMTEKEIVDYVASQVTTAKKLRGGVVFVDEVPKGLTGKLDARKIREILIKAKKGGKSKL
# Procedure, shortened: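 Counter-screen for direct inhibition of the luciferase enzyme by approved-drug library compounds, run at 10 nM enzyme in 50 mM Tris acetate (final). Luminescence was read within 5 min of enzyme-buffer addition and normalized to PTC124 versus DMSO (0%).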
# [6] = test system: Zika virus NS2B-NS3 protease (linked construct); assay: Primary screen NINDS Rhodamine qHTS for Zika virus inhibitors (AID 1347160); conditions: purified NS2B-NS3 protease, Rhodamine110 substrate fluorescence; series mostly up to 57.1 µM; also: nearly all actives have a fitted effect of over 55% in size
# Procedure, shortened: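 Percent inhibition, normalized to uninhibited and enzyme-free controls, is fitted to a 4-parameter Hill equation. Fluorescence change comes from a 15-min cleavage of 1.5 microM bis-peptide Rhodamine110 substrate by 25 nM linked NS2B-NS3 at room temperature.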
# [7] = OV-KATE Cancer Cell Toxicity qHTS against the NCATS CANVASS Library (AID 1347345); conditions: OV-KATE cells viability, CellTiter-Glo luminescence, 72 h; series mostly up to 38.3 µM
# Procedure, shortened: (§1)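 1000 cells/well seeded and rested 4 h at 37 °C before pin transfer of compounds in an 11-pnt series. Exposure 72 h at 37 °C/5% CO2; viability by CellTiter-Glo luminescence after 15 min at room temperature.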
# [8] = SW1088 Cancer Cell Toxicity qHTS against the NCATS CANVASS Library (AID 1347350); conditions: SW1088 viability, CellTiter-Glo luminescence, 72 h; series mostly up to 38.3 µM; also: nearly all actives have a fitted effect of over 75% in size
# Procedure, shortened: as §1
# [9] = U-118MG Cancer Cell Toxicity qHTS against the NCATS CANVASS Library (AID 1347351); conditions: U-118MG viability, CellTiter-Glo luminescence, 72 h; series mostly up to 38.3 µM
# Procedure, shortened: as §1
# [10] = COV-362 Cancer Cell Toxicity qHTS against the NCATS CANVASS Library (AID 1347352); conditions: COV-362 viability, CellTiter-Glo luminescence, 72 h; series mostly up to 38.3 µM; also: potency is read from the fitted curve at half-maximal effect
# Procedure, shortened: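 Luminescent ATP read-out (CellTiter-Glo, 15min at room temperature) measures survival after cells face an 11-point compound series for 72 hours at 37 degrees C/5% CO2.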
# [11] = A2780 Cisplatin Sensitive Ovarian Cancer Cell Toxicity qHTS against the NCATS CANVASS Library (AID 1347353); conditions: A2780 ovarian cancer viability, ATPLite luminescence, 72 h; series mostly up to 46.1 µM; also: nearly all actives have a fitted effect of over 60% in size; also: potency is read from the fitted curve at half-maximal effect
# Procedure, shortened: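 Luminescent ATP content (ATPLite, 10 min at room temperature) served as the read-out after cells had been exposed to compounds for 72 hours at 37 °C. Dosing followed an 11-point concentration series.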
# [12] = 10-beta competent E. coli microbial cell viability qHTS against the NCATS CANVASS Library (AID 1347376); conditions: E. coli 10-beta viability, BacTiter-Glo ATP luminescence, overnight; series mostly up to 46.1 µM
# Procedure, shortened: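 E. coli 10-beta, 0.2 OD; cpds 11-pt; o/n 37C, 5% CO2; BacTiter-Glo 20 min RT; luminescence (ATP) = viable cells. Daunomycin ctrl.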
# [13] = qHTS for H2AX Agonists against the NCATS CANVASS Library (AID 1347378); conditions: CHO-K1 H2AX phosphorylation, HTRF TR-FRET, 3 h; series mostly up to 76.9 µM;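 also: phospho-H2AX S139 level in CHO-K1 lysates by TR-FRET emission ratio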
# Procedure, shortened: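 Following overnight seeding, CHO-K1 cells are incubated with a concentration series of compound for 3 hr at 37C (final DMSO 0.76%). Cells are then lysed, detection antibodies added, and emission ratio 665/620 nm recorded after 24 hr at room temperature.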
# [14] = Inflammasome Signaling qHTS Counterscreen: IL-1-beta AlphaLISA counterscreen against the NCATS CANVASS Library (AID 1347381); conditions: Purified IL-1beta AlphaLISA signal interference counterscreen; series mostly up to 57.5 µM;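 also: cell-free check with purified IL-1β in medium and no THP-1 cells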
# Procedure, shortened: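 Cell-free interference check: compounds added to medium spiked with 4 pg purified IL-1β. Anti-IL-1β acceptor beads (6 ug/mL) with 0.6 nM biotinylated antibody added for 1 h at RT, then streptavidin donor beads (24 ug/mL) for 30 min in the dark. AlphaLISA read at 680/615 nm.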
# [15] = Cytotoxicity qHTS for assessment of Hepg2 cells membrane integrity screened against the NCATS CANVASS Library (AID 1347387); conditions: HepG2 LDH release (CytoTox-ONE) fluorescence, 5 h; series mostly up to 46.1 µM
# Procedure, shortened: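 qHTS, 11-pt conc. series, 0.59 nM - 46 uM final; HepG2 2000 cells/well, overnight attachment; 5 hr compound exposure 37C/5% CO2; CytoTox-ONE, 10 min RT; fluorescence ex560/em590 = LDH from damaged membranes.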
# [16] = qHTS assay for small molecule disruptors of mitochondrial membrane potential screened against the NCATS CANVASS Library (AID 1347389); conditions: HepG2 mitochondrial membrane potential, m-MPI red/green ratio, 1.5 h; series mostly up to 46.1 µM; also: nearly all actives have a fitted effect of over 60% in size
# Procedure, shortened: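 HepG2, 2,000 cells/well, attached overnight; compound 1 hr, 37C, 5% CO2; Mito-MPS dye 30 min, 37C; fluorescence 535 nm (monomer) and 590 nm (aggregate); decreased 590/535 ratio = depolarization.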
# [17] = qHTS for activators of dead-cell proteases activity screened against the NCATS CANVASS Library (AID 1347392); conditions: HepG2 cytotoxicity, dead-cell protease luminescence, 5 h; series mostly up to 46.1 µM;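 also: luminescence from protease leaking out of membrane-damaged cells cleaving impermeant substrate; rising signal means more cytotoxicity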
# Procedure, shortened: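 HepG2 cells (2000/well) attached 18 h at 37C, then exposed 5 h to compounds (11-point qHTS). Dead-cell protease activity read as luminescence from cell-impermeant AAF-aminoluciferin substrate after 15 min at room temperature.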
# [18] = Redox Reaction Profiling qHTS: Assay Interference Panel against the NCATS CANVASS Library (AID 1347401); conditions: resazurin-DTT redox cycling, fluorescence, 15 min; series mostly up to 57.1 µM
# Procedure, shortened: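 Resazurin (5 uM) conversion to resorufin measured with 200 uM DTT in 50 mM HEPES pH 7.3, 50 mM NaCl. Compounds tested in 11-point qHTS series. Fluorescence (ex 525/em 598 nm) read before and after 15 min dark incubation.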
# [19] = qHTS for inhibitors of Rabies Virus screened against the NCATS CANVASS Library (AID 1347402; calls by dose curve); conditions: Rabies virus infection cell assay; series mostly up to 45.9 µM
# [20] = qHTS Assay for Identification of Small Molecule Antagonists for Thrombopoietin (TPO) Signaling Pathway (AID 918); conditions: TPO-dependent cell signaling reporter, antagonist mode; also: potency is read from the fitted curve at half-maximal effect; nearly all actives have a fitted effect of over 60% in size
# Procedure, shortened: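 Ba/F3 (murine, hTPO-R, GPIIb-luc reporter); overnight IL-3 withdrawal; cpd + TPO 26 pM final (EC50); 24 h 37 C/5% CO2; Steadylite luminescence after 10 min RT.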
structure (smiles),measurement,setting,value
COC(=O)c1cc2c(cn1)[nH]c1ccccc12,Potency,[1],inactive
CC(C)=CCCC1(C)C=Cc2c(O)c3c(c(CC=C(C)C)c2O1)OC12C(=CC4CC1C(C)(C)OC2(C/C=C(/C)C(=O)O)C4O)C3=O (centres undefined),Potency,[2],126 µM (active)
same,outcome,[3],inactive
same,outcome,[4],inactive
CO[C@H]1[C@@H](O)CC(OC2[C@@H](O)CC(OC3[C@@H](O)C[C@H](OC4CC[C@@]5(C)C(CCC6C5CC(O)[C@]5(C)[C@H](C7=CC(=O)OC7)CCC65O)C4)O[C@@H]3C)O[C@@H]2C)O[C@@H]1C (some centres undefined),Potency,[5],inactive
Oc1c(Cl)c(Cl)c(Cl)c(Cl)c1Cl,Potency,[2],355 µM (active)
COc1ccc2c3c([nH]c2c1)C(C)=NCC3,Potency,[6],inactive
same,Potency,[7],inactive
same,Potency,[8],inactive
same,Potency,[9],inactive
same,Potency,[10],inactive
same,Potency,[11],inactive
same,outcome,[12],inactive
same,Potency,[13],inactive
same,outcome,[14],inactive
same,outcome,[15],inactive
same,Potency,[16],inactive
same,Potency,[17],inactive
same,Potency,[18],inactive
same,outcome,[19],inactive
COc1ccc2c(c1)[nH]c1c(C)nccc12,Potency,[8],inactive
same,Potency,[10],38.6 µM (active)
same,Potency,[11],19.1 µM (active)
same,outcome,[12],inactive
same,Potency,[13],inactive
same,outcome,[14],inactive
same,outcome,[15],inactive
same,Potency,[16],inactive
same,Potency,[17],inactive
same,Potency,[18],inactive
same,outcome,[19],inactive
C=C1[C@@H](C)[C@H]2[C@H](Cc3ccccc3)NC(=O)[C@]23OC(=O)/C=C/[C@H](O)CCC[C@@H](C)C/C=C/[C@H]3[C@@H]1O,Potency,[6],inactive
same,Potency,[7],inactive
same,Potency,[9],inactive
same,outcome,[12],inactive
same,Potency,[13],inactive
same,outcome,[14],inactive
same,outcome,[15],inactive
same,Potency,[16],inactive
same,Potency,[17],inactive
same,Potency,[18],inactive
same,outcome,[19],inactive
CNc1ccc2oc(C[C@H]3O[C@]4(CC[C@H]3C)O[C@H]([C@H](C)C(=O)c3ccc[nH]3)[C@H](C)C[C@H]4C)nc2c1C(=O)O,Potency,[20],3.16 µM (active)
C[C@H]1C[C@H](C)C(=O)[C@@H]([C@H](O)CC2CC(=O)NC(=O)C2)C1,Potency,[5],inactive
C=CCN1CC[C@@]23c4c5ccc(O)c4O[C@H]2/C(=N\N=C2/CC[C@@]4(O)[C@H]6Cc7ccc(O)c8c7[C@@]4(CCN6CC=C)[C@@H]2O8)CC[C@]3(O)[C@@H]1C5,Potency,[20],12.6 µM (active)
CN1[C@@H]2CC[C@H]1CC(O[C@@H](c1ccccc1)c1ccc(Cl)cc1)C2 (some centres undefined),Potency,[20],12.6 µM (active)
CN1Cc2ccccc2[C@@H]2c3cccc4[nH]cc(c34)C[C@H]21,outcome,[3],inactive
same,outcome,[4],inactive
N#CC(C#N)=Cc1ccc([N+](=O)[O-])c(O)c1,Potency,[1],20 µM (active)
